“And” between values parts separate entries of the source, which are not always exact repeats. Equal values may be shown once. The panel holds about 83,000 compounds, 20% with a hit somewhere; the sample as a whole holds those more often.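 For each line, cells grew in 96-well plates with the test compound present at a single concentration for 48 hours.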 The source made the active and inactive calls. The calls were made as follows: active = growth percent below 10; inactive = the rest.

Holding throughout (experiment): NCI-60 one-dose screen, 48 h (100 = growth as untreated, 0 = no growth, -100 = all killed)
Holding throughout (conditions): 10 µM unless noted

In experiment [1] the test system is NCI-H23 lung.
Experiment [2] has as its system NCI-H226 lung.
Experiment [3] relates to NCI-H322M lung.
The test system of experiment [4] is HOP-62 NSCLC.
Experiment [5] concerns NCI-H460 lung.
Experiment [6] concerns HOP-92 NSCLC.
Experiment [7] concerns NCI-H522 lung.
Experiment [8] deals with A549/ATCC NSCLC.
Experiment [9] concerns 786-0 renal.
For experiment [10], the system named is COLO 205 colon.

As for `NS(=O)(=O)c1ccc(C(=O)N=Nc2c(O)[nH]c3c(F)cccc23)cc1`, the growth is 94.9% (inactive) in experiment [1]; 96.8% (inactive) in experiment [2]; 98.2% (inactive) in [3]; 97.1% (inactive) in [4]; 111% (inactive) in experiment [5]; 98.2% (inactive) in experiment [6]. The growth in [7] is 91.2% (inactive); in experiment [8] it was 99.9% (inactive); in experiment [9], 103% (inactive); in experiment [10], 106% (inactive).
For the molecule `CC(=NCc1ccccc1)c1ccc(O)cc1O`, the growth in experiment [1] is 97.5% (inactive); in experiment [2] it was 101% (inactive); in experiment [3], 103% (inactive); in experiment [4], 101% (inactive); in experiment [5] it was 107% (inactive); in [6], 76.2% (inactive). Also, the growth is 111% (inactive) in experiment [7], 100% (inactive) in experiment [8], 105% (inactive) in experiment [9] and 105% (inactive) in [10].
Take `O=C(/C=C\c1ccc(Cl)c(Cl)c1)c1ccccc1`: the growth in experiment [1] was 89.1% (inactive); in experiment [2], 88.2% (inactive) and 92.3% (inactive); in [3], 107% (inactive); in [4], 100% (inactive) and 91.4% (inactive); in experiment [5], 101% (inactive) and 100% (inactive); in experiment [6] it was 70.7% (inactive). In addition, the growth in experiment [7] is 81% (inactive) and 87.1% (inactive); in [8], 86.7% (inactive) and 93.1% (inactive); in experiment [9], 84.9% (inactive) and 104% (inactive); in experiment [10] it was 99.9% (inactive) and 121% (inactive).
For `S=c1nc(CS)[nH]c2ccccc12`, the growth is 89.5% (inactive) in experiment [1]; 87.4% (inactive) in experiment [2]; 89.6% (inactive) in experiment [4]; 100% (inactive) in experiment [5]; 96.8% (inactive) in [6]; 95.6% (inactive) in experiment [7]. Besides, the growth is 96.6% (inactive) in experiment [8] and 103% (inactive) in experiment [9].
Regarding `Clc1ccc(/C=N\N2CCCCCC2)cc1`, the growth in experiment [1] is 97.8% (inactive); in experiment [2], 93.8% (inactive) and 125% (inactive); in experiment [3], 104% (inactive); in experiment [4], 105% (inactive) and 95.9% (inactive); in [5], 108% (inactive) and 119% (inactive); in experiment [7], 123% (inactive) and 83.6% (inactive). Also, the growth in [8] is 94.2% (inactive) and 104% (inactive); in experiment [9], 101% (inactive) and 97.5% (inactive); in [10], 124% (inactive) and 130% (inactive).
Regarding `Cc1cccc(Cc2cnc(NC(=O)CCCOc3ccc(Cl)cc3)s2)c1`, the growth was 54% (inactive) in experiment [1]; 53.8% (inactive) in experiment [2]; 44.7% (inactive) in [3]; 28.7% (inactive) in experiment [4]; 9.65% (active) in [5]; 52.2% (inactive) in experiment [6]. The growth in experiment [7] was 42.5% (inactive); in experiment [8] it was 10.7% (inactive); in experiment [9] it was 11% (inactive); in experiment [10] it was 15.2% (inactive).
With `Cc1ccc(NC(=O)c2ccc(CN3CCN(C)CC3)cc2)cc1Nc1nccc(-c2cccnc2)n1`, the growth in experiment [1] was 82.9% (inactive) and 76.2% (inactive); in experiment [2], 89.4% (inactive) and 78.2% (inactive); in experiment [3] it was 104% (inactive); in [4] it was 84.9% (inactive); in [5], 96.8% (inactive) and 83.9% (inactive); in [6], 56.3% (inactive) and 66.4% (inactive). In addition, the growth in experiment [7] is 51.2% (inactive); in experiment [8], 96.2% (inactive) and 62.2% (inactive); in experiment [9] it was 95% (inactive) and 88.6% (inactive); in experiment [10] it was 101% (inactive) and 78.3% (inactive).
In the case of `C=C1CCC2C3(C)COC(c4ccc(NC(C)=O)cc4)OC3CCC2(C)C1C/C=C1/C(=O)OCC1O` (configuration not stated), the growth was 36.4% (inactive) in experiment [1]; 64.5% (inactive) in experiment [2]; 89% (inactive) in experiment [3]; 85.5% (inactive) in [4]; 66.2% (inactive) in [5]; 72.6% (inactive) in experiment [6]. The growth in experiment [7] is 29.5% (inactive); in experiment [8] it was 35.9% (inactive); in experiment [9], 57.1% (inactive); in experiment [10] it was 82.6% (inactive).
As to `N#Cc1cc(-c2ccnc(Nc3ccc(NC(=O)CCl)cc3)n2)ccc1N1CCCC1`, the growth in experiment [1] was -31.3% (active); in [2] it was -12.4% (active); in [3], 53.4% (inactive); in [4], -4.87% (active); in experiment [5] it was -35.9% (active); in experiment [6], 28.4% (inactive). Besides, the growth was -41.3% (active) in experiment [7], -26.7% (active) in [8], -14.6% (active) in [9] and -59.6% (active) in experiment [10].
For `CC/C(=C(/c1ccc(Cl)cc1)c1ccc(OCCN2CCOCC2)cc1)c1ccccc1`, the growth in [1] was 87.5% (inactive); in [2], 108% (inactive); in [3], 104% (inactive); in experiment [4] it was 106% (inactive); in experiment [5], 96.1% (inactive); in experiment [6], 98.4% (inactive). For the same molecule, the growth was 88.6% (inactive) in experiment [7], 89.9% (inactive) in [8], 103% (inactive) in experiment [9] and 99.8% (inactive) in [10].
For `O=C1c2cccc3cccc(c23)C(=O)N1N1C(=O)c2cccc3c(N4CCNCC4)ccc(c23)C1=O`, the growth in [1] is 92.2% (inactive); in [2], 98.6% (inactive); in [3], 88.2% (inactive); in experiment [4] it was 88.9% (inactive); in experiment [5] it was 72.4% (inactive); in [6], 78.2% (inactive). Besides, the growth was 93.8% (inactive) in experiment [7], 89.9% (inactive) in experiment [8], 73.7% (inactive) in experiment [9] and 95.2% (inactive) in experiment [10].

These data come from PubChem BioAssay (NCI).
